Assay outcomes: PubChem, several laboratories
BH1578 lux ind = induces V. cholerae light production without autoinducers | V. cholerae BH1578 lux reporter, luminescence, 6 h | activation, % at 18.7 µM | 350,000 tested, 0.16% active; in the data active means activation mostly above about 9.7%, no sharp cut-off
FBA Mtb inh = inhibitors of M. tuberculosis fructose-bisphosphate aldolase; P9WQA3; purified M. tuberculosis FBA, fluorescence read-out; inhibition, % at 1 µM; 360,000 tested, 2.3% active; AID 588726; in the data active means inhibition above about 27%
SARS 3CLpro inh = SARS-CoV 3CLpro protease inhibition. recombinant SARS-CoV 3CLpro, quenched FRET peptide cleavage. 290,000 tested, 0.14% active. inhibition, % at 6 µM. AID 1706. P0C6X7; in the data active means inhibition above about 12%
PrPC surface inh = cell surface PrPC inhibition, primary TR-FRET screen; P04156; TR-FRET read-out; inhibition, % at 13.8 µM; 370,000 tested, 0.43% active; AID 720596; in the data active means inhibition above about 24%
GDH-TPI counter = counter-screen for M. tuberculosis FBA inhibitors: GDH-TPI coupled enzymes. GDH-TPI coupled enzyme counterscreen, NADH absorbance. inhibition, % at 4.8 µM. 360,000 tested, 1.2% active; in the data active means inhibition above about 30%
PrPC TRFRET cf = cell surface PrPC inhibition, TR-FRET confirmation. shares compounds with PrPC surface inh. cell surface PrPC level. inhibition, % at 13.8 µM. 1,500 tested, 65% active. AID 743200; in the data active means inhibition above about 25%
LD9 cytotox = kills or reduces viability of LD9 cells in PrPc counter-screen; shares compounds with PrPC surface inh; LD9 cells cytotoxicity, luminescence viability; inhibition, % at 13.8 µM; 1,500 tested, 29% active; in the data active means inhibition above about 9.5%
Large screens that a line does not name were inactive (follow-up assays come after a bar, where shown). In the library only some 3.9% were active in any assay of this set; here they are far more common.

C#CCOCC1CNC(=S)O1 (centres undefined)	none (no result: SARS 3CLpro inh)
Cc1cccc(-c2cc3nc(C)cc(NCCCn4ccnc4)n3n2)c1	none
Cc1c(N=C2N=C(NC(=O)c3ccc(F)cc3)c3ccccc32)c(=O)n(-c2ccccc2)n1C	none
O=C(C[n+]1cccc(/C=N/O)c1)NC(=O)Nc1ccccc1	none (no result: BH1578 lux ind, FBA Mtb inh, SARS 3CLpro inh, GDH-TPI counter)
O=C(O)c1ccc(Cl)c(NCc2cccs2)c1	none
O=C1Nc2ncccc2OC1CCCl (centres undefined)	none
CCN(CC)C(=O)CSc1nc(N)c(C#N)c(-c2cccs2)c1C#N	PrPC surface inh 62.7 | PrPC TRFRET cf inactive | LD9 cytotox inactive
COc1ccc(C(=O)NCCc2cn3ccc(C)cc3n2)cc1	none
CCCCn1c(-c2ccc(Cl)cc2)nc2c(=O)n(C)c(=O)[nH]c21	none
CC1=C(C(=O)c2ccccc2)C(c2ccc(OC(F)F)cc2)NC(=S)N1 (centres undefined)	PrPC surface inh 49.8 | PrPC TRFRET cf 46.7 | LD9 cytotox inactive
O=C(CCc1ccccc1)Nc1cccc(NC(=O)CCc2ccccc2)c1	PrPC surface inh 25.5 | PrPC TRFRET cf inactive | LD9 cytotox inactive
CCOc1ccc(C2SCC(=O)Nc3c2c(=O)[nH]n3C2CCCCCC2)cc1 (centres undefined)	PrPC surface inh 50.6 | PrPC TRFRET cf inactive | LD9 cytotox inactive
CCN1/C(=C/C=C/c2oc3ccc(-c4ccccc4)cc3[n+]2CC)Oc2ccc(-c3ccccc3)cc21	PrPC surface inh 43.4 | PrPC TRFRET cf 56.2 | LD9 cytotox 63.9
COc1ccccc1CNS(=O)(=O)c1c(C)nc2scc(C)n2c1=O	none
CC(NC(=O)C1=CC=CN2CCS(=O)(=O)N=C12)c1ccc(Cl)c(Cl)c1 (centres undefined)	none (no result: SARS 3CLpro inh)
O=C(Nc1ccc(OCc2ccccc2)cc1)c1cccs1	PrPC surface inh 25.4 | PrPC TRFRET cf inactive | LD9 cytotox inactive
CC1CCCCC1Nc1nc2ccc(Cl)cc2n2cnnc12 (centres undefined)	PrPC surface inh 34.0 | PrPC TRFRET cf inactive | LD9 cytotox inactive
Cc1ccc(C(=O)Nc2cccc(C(=O)NCc3ccccc3)c2)cc1	PrPC surface inh 37.0 | PrPC TRFRET cf inactive | LD9 cytotox inactive
COc1ccc(NCC(=O)Nc2cc(S(=O)(=O)N3CCOCC3)ccc2N2CCOCC2)c(OC)c1	PrPC surface inh 24.8 | PrPC TRFRET cf inactive | LD9 cytotox inactive
CC(=O)CSc1ncnc2sc3c(c12)CCCC3	PrPC surface inh 29.9 | PrPC TRFRET cf inactive | LD9 cytotox inactive
COc1ccc(Nc2oc(-c3cccs3)nc2C#N)cc1	none
Cc1cccc(CC(=O)NCCS(=O)(=O)N2CCN(c3cccc(Cl)c3)CC2)c1	none (no result: SARS 3CLpro inh)
C=C1C(=O)[C@]23C[C@H]1CC[C@H]2[C@]1(C)[C@@H](OC(C)=O)CC[C@@](C)(C(=O)OC)[C@H]1C[C@@H]3OC(C)=O	none (no result: BH1578 lux ind, SARS 3CLpro inh, GDH-TPI counter)
CN1CCC2(CC1)N=C(c1ccc(F)cc1)C(=S)N2C(=O)c1ccc(C(C)(C)C)cc1	none
Cc1ccc(S(=O)(=O)N2CCN(C(=O)Cn3c(=O)cnc4ccccc43)CC2)cc1	none (no result: SARS 3CLpro inh)
COc1ccc2[nH]c3c(NCCC4=CCCCC4)ncnc3c2c1	PrPC surface inh 41.4 | PrPC TRFRET cf 39.8 | LD9 cytotox 21.7
CCN(CC)c1ccc(/C=N/NC(=O)c2c(Cl)cnn2C)c(O)c1	none
Cc1cc(C)c(S(=O)(=O)NCc2cccnc2)c(C)c1	PrPC surface inh 45.6 | PrPC TRFRET cf 35.5 | LD9 cytotox inactive
COCOCCn1cc(CN2CCS(=O)(=O)N(Cc3ccc(-c4ccc(F)nc4)cc3)C(C)C2=O)nn1 (centres undefined)	none (no result: SARS 3CLpro inh)
CCOC(=O)C1=CCN(S(=O)(=O)c2cccc(Cl)c2)C1c1cccc(Cl)c1 (centres undefined)	none (no result: BH1578 lux ind, FBA Mtb inh, SARS 3CLpro inh, GDH-TPI counter)
Cc1ccc(Cc2nc(-c3ccncc3)no2)cc1	PrPC surface inh 71.6 | PrPC TRFRET cf inactive | LD9 cytotox inactive
CCCc1noc2c1/C(=N\O)CC(c1ccccc1)C2 (centres undefined)	PrPC surface inh 24.4 (no result: BH1578 lux ind) | PrPC TRFRET cf inactive | LD9 cytotox inactive
COc1ccc(-c2csc(NC(=O)C3CSC4(C)CCC(=O)N34)n2)c(OC)c1 (centres undefined)	none (no result: SARS 3CLpro inh)
CC(C)(C)c1ccc(-c2nc(C#N)c(NCc3ccncc3)o2)cc1	none
COc1ccccc1Cn1c(=S)[nH]c2ccc(F)cc2c1=O	PrPC surface inh 108.0 | PrPC TRFRET cf 131.3 | LD9 cytotox inactive
C=CCOc1ccc(C2NC(=S)NC(c3ccccc3)=C2C(C)=O)cc1OC (centres undefined)	PrPC surface inh 51.5 | PrPC TRFRET cf 45.2 | LD9 cytotox inactive
O=C(Cc1ccccc1)Nc1cccc(NC(=O)c2cccs2)c1	PrPC surface inh 31.6 | PrPC TRFRET cf inactive | LD9 cytotox inactive
COc1ccccc1Cn1c(=S)[nH]c2ccccc2c1=O	PrPC surface inh 61.6 | PrPC TRFRET cf 89.6 | LD9 cytotox inactive
O=C(COC(=O)c1cccnc1)Nc1ccc2c(c1)OCO2	none
CC1C(=O)N2CCCc3cc(NC(=O)C(=O)NCc4ccccn4)cc1c32 (centres undefined)	none (no result: SARS 3CLpro inh)
CCc1cccc(CC)c1NC(=O)CO/N=C(\C)c1cccs1	PrPC surface inh 34.5 | PrPC TRFRET cf 29.7 | LD9 cytotox inactive
COc1ccc(Br)cc1Cn1nnc(C(=O)Nc2ccc3c(c2)OCCO3)c1N	PrPC surface inh 25.0 | PrPC TRFRET cf inactive | LD9 cytotox inactive
CC(C)N1CCc2c(sc(NC(=O)c3ccc(S(=O)(=O)N4CCCCC4C)cc3)c2C(N)=O)C1 (centres undefined)	PrPC surface inh 43.2 | PrPC TRFRET cf inactive | LD9 cytotox inactive
C=C1C(=O)O[C@@H]2C[C@@H](C)[C@@H]3C=CC(=O)[C@@]3(C)[C@@H](OC(=O)CC(=O)O[C@H]3[C@@H]4C(=C)C(=O)O[C@@H]4C[C@@H](C)[C@@H]4C=CC(=O)[C@]43C)[C@H]12	PrPC surface inh 97.9 (no result: SARS 3CLpro inh) | PrPC TRFRET cf 99.2 | LD9 cytotox 99.0
CCN(CC)c1ccc(/C=N/Nc2nc(C)cc(=O)[nH]2)c(O)c1	none
CCOC(=O)C1(C)CCCN1C(=O)c1sccc1C (centres undefined)	none (no result: SARS 3CLpro inh)
Cc1ccc(CN2CCCCC(NC(=O)c3ccc(COc4ccccc4)cc3)C2=O)cc1 (centres undefined)	PrPC surface inh 25.4 (no result: BH1578 lux ind, FBA Mtb inh, SARS 3CLpro inh, GDH-TPI counter) | PrPC TRFRET cf inactive | LD9 cytotox inactive
O=C(NCCc1c[nH]c2ccccc12)OCc1cn(-c2ccc(F)cc2)nn1	none (no result: BH1578 lux ind, FBA Mtb inh, SARS 3CLpro inh, GDH-TPI counter)
O=C(Nc1ncccc1O)c1ccc(S(=O)(=O)Nc2ccccc2)cc1	none (no result: SARS 3CLpro inh)
COc1ccccc1NC(=O)CSc1nncs1	none (no result: SARS 3CLpro inh)
Cc1ccccc1CN1C(=O)CN(S(C)(=O)=O)CC1(C)C(=O)NCc1ccccc1 (centres undefined)	PrPC surface inh 25.2 (no result: BH1578 lux ind, FBA Mtb inh, SARS 3CLpro inh, GDH-TPI counter) | PrPC TRFRET cf inactive | LD9 cytotox inactive
Cc1ccc(/C=N/NC(=O)c2nn(C)cc2Cl)cc1	none
O=C(NCCCCc1ccccc1)c1cccc(Br)c1	none
